Screening results deposited in PubChem BioAssay by National Center for Advancing Translational Sciences (NCATS).
Sampled rows, rich in hits. Any-hit rate of the full collection: about 19%.
HT1080 IDH1KD tx: toxicity to HT-1080 IDH1 knockdown cells (counter line); HT-1080 IDH1 knockdown viability, ATP luminescence, 48 h; Potency, µM (titrated, usually from 46.1 µM), most hits filed as cytotoxic; 360,000 compounds, 2% hits
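IDH1KD HT-1080 cells, 750/well, RPMI + 5% FBS; compound pinned after 2 h settling; 48 h, 37 °C; CellTiter-Glo luminescence; % activity normalised to DMSO and no-cell wells; curves fitted, classed by r2 and efficacy.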
TDP1 cell CPT: growth inhibition of DT40 Tdp1-/-;hTDP1 cells with camptothecin (screen for TDP1 inhibitors); Potency, µM (top dose mostly 46.2 µM), usual class: inhibitors; 420,000 compounds, 12% hits; chicken DT40 Tdp1-/-;hTDP1 cells + 20 nM CPT, ATP luminescence, 48 h; also: nearly all actives have a fitted effect of over 55% in size
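Chicken DT40 Tdp1-/- cells stably complemented with human TDP1 were seeded at 400 cells/well in medium containing 20 nM camptothecin, exposed to pin-transferred compounds, and grown at 37 °C for at least 48 hr. Viability was read as ATP luminescence.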
IL1B secr inh: blocks inflammasome-driven IL-1 beta release. THP-1 LPS/ATP IL-1B secretion, AlphaLISA, 16 h; active compounds read low. activity change, % at 57.5 µM. 360,000 compounds, 4.7% hits; in the data active = activity change below about -50%; inconclusive = mostly about -30% to -49%
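Secreted IL-1B measured by AlphaLISA bead assay after 16 h compound exposure of THP-1 cells; compounds (final up to 57.5 uM) added 1 h before LPS (250 ng/mL) and ATP (1.25 mM) stimulation; lower signal means less secretion.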
HT1080-NT tox: kills 2HG-producing HT-1080-NT fibrosarcoma cells; Potency, µM (titrated, usually from 46.1 µM), usual class: cytotoxic; HT-1080-NT fibrosarcoma viability, CellTiter-Glo ATP luminescence, 48 h; 360,000 compounds, 1.6% hits; AID 686970;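 also: NT is the 2HG producing partner of a matched IDH1 knockdown line; nearly all actives have a fitted effect of over 55% in size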
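Luminescent CellTiter-Glo readout after 48 hours of compound exposure at 37 degrees C defined viability of HT-1080-NT cells. Activity was normalized to DMSO wells and cell-free media wells; concentration-response curves were fitted and assigned curve classes.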
DT40 TDP1 no CPT: qHTS for Inhibitors of human tyrosyl-DNA phosphodiesterase 1 (TDP1): qHTS in cells in absence of CPT | DT40 Tdp1-/- hTDP1 cells, no CPT, ATP luminescence, 48 h | 420,000 compounds, 15% hits | Potency, µM (top dose mostly 46.2 µM), usual class: inhibitors | AID 686978, 2013; also: nearly all actives have a fitted effect of over 55% in size
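Growth of hTDP1-complemented DT40 Tdp1-knockout cells is measured by ATP luminescence after at least 48 hr compound exposure at 37 °C, with DMSO substituting for the 20 nM CPT used in the parallel screen.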
Of the large screens only hits and unclear results are named; the others gave an inactive call; ! = repeats disagree. Unless noted, calls follow the shape of the dose curve; as a rule, active = well fitted curve in the direction sought with a large enough effect; inconclusive = small, poorly fitted or top-dose-only effect, or another doubt; inactive = no such curve, though single readings can be large; an effect the other way counts as inactive or inconclusive.

CC(C(=O)Nc1cc(C(F)(F)F)ccc1Cl)n1nnc2sc3c(c2c1=O)CCCC3 (stereo unspecified)	TDP1 cell CPT 23µM, DT40 TDP1 no CPT 16µM (no result: HT1080 IDH1KD tx, IL1B secr inh, HT1080-NT tox)
COc1cc(C(=O)Nc2nc(-c3ccc(F)cc3)cs2)ccc1OCC(=O)N1CCOCC1	TDP1 cell CPT 18.4µM, IL1B secr inh inconclusive, DT40 TDP1 no CPT 11.6µM
Cc1nc(SCc2ccccc2F)c2oc3ccccc3c2n1	DT40 TDP1 no CPT 13µM
N#Cc1c(NC(=O)COC(=O)c2ccc(O)cc2O)sc2c1CCC2	TDP1 cell CPT inconclusive, DT40 TDP1 no CPT inconclusive
CCOc1ccc(NC(=O)c2c(NCc3cccnc3)sc3c2CCC(C)C3)cc1 (stereo unspecified)	TDP1 cell CPT 15µM, DT40 TDP1 no CPT 15µM (no result: HT1080 IDH1KD tx, IL1B secr inh, HT1080-NT tox)
NC(=O)c1ccccc1NC(=O)c1ccc(-c2ccc(Br)cc2)o1	DT40 TDP1 no CPT inconclusive (no result: HT1080 IDH1KD tx, IL1B secr inh, HT1080-NT tox)
CN1CC2(Cc3c1ccc1ccccc31)C(=O)OC(C)(C)OC2=O	HT1080 IDH1KD tx inconclusive, TDP1 cell CPT inconclusive, HT1080-NT tox 23µM, DT40 TDP1 no CPT inconclusive
Cc1ccc(N(C(=O)CNC(=O)c2ccco2)C(C(=O)NCC2CCCO2)c2ccccc2)cc1C (stereo unspecified)	DT40 TDP1 no CPT 20.6µM
Cc1cccc(NC(=O)c2ccc(S(=O)(=O)N3CCCCCC3)cc2)n1	IL1B secr inh -70, DT40 TDP1 no CPT 13µM
CC(C)CN(C(=O)CCCSc1nc2ccccc2[nH]1)c1c(N)n(Cc2ccccc2)c(=O)[nH]c1=O	IL1B secr inh -102
Cc1cc2ccccn2c1C(=O)c1cc([N+](=O)[O-])cc([N+](=O)[O-])c1	none
Cc1noc(C)c1CC(=O)N1CCCC(C(=O)c2ccc(C(C)(C)C)cc2)C1 (stereo unspecified)	TDP1 cell CPT 21µM, DT40 TDP1 no CPT 21µM
Cc1ccc(/C=N/Nc2cc(C)nc(N3CCOCC3)n2)cc1	DT40 TDP1 no CPT inconclusive
CCCCOC(=O)c1ccc(NC(=O)COC(=O)C2CC2C)cc1 (stereo unspecified)	DT40 TDP1 no CPT inconclusive
COc1cccc(CN2C(=O)N(c3ccc(C)cc3)C(=O)C2CC(=O)Nc2cc(OC)cc(OC)c2)c1 (stereo unspecified)	TDP1 cell CPT 13µM, DT40 TDP1 no CPT 7.3µM (no result: HT1080 IDH1KD tx, IL1B secr inh, HT1080-NT tox)
O=C(Nc1cccnc1)c1ccc(-c2ccc(Cl)cc2)o1	HT1080-NT tox inconclusive
COc1ccc(C(=O)c2c3ccc(C(F)(F)F)cc3[n+]([O-])n2CCCC(N)=O)cc1	none
O=C(Cc1ccccc1)NCC(=O)N1CCCCCC1	none
CC(=O)C1=C(c2ccc(C)c(C)c2)N(C(C)=O)n2c(nnc2-c2ccc(Cl)cc2)S1	TDP1 cell CPT 5.2µM, DT40 TDP1 no CPT 4.6µM (no result: HT1080 IDH1KD tx, IL1B secr inh, HT1080-NT tox)
CN(C)S(=O)(=O)c1ccc(Cl)c(C(=O)Nc2ccc(S(=O)(=O)N3CCOCC3)cc2)c1	TDP1 cell CPT 10µM, DT40 TDP1 no CPT 9.2µM
COc1ccc(-c2c(C)nn3c(NC4CCCC4)cc(C)nc23)cc1OC	TDP1 cell CPT inconclusive, DT40 TDP1 no CPT inconclusive
COc1ccccc1NNC(=O)c1cc(C(C)(C)C)nn1Cc1ccccc1	IL1B secr inh -55.6, DT40 TDP1 no CPT 23.1µM
COc1ccc(NC(=O)CSc2nnc(C3CC3)n2-c2ccccc2)cc1	none
O=C(c1ccccc1F)N1CCN(c2cccc(C(F)(F)F)c2)CC1	TDP1 cell CPT inconclusive, DT40 TDP1 no CPT 16µM
O=C(c1cc(C2CCCCN2S(=O)(=O)c2cccs2)on1)N1CCOCC1 (stereo unspecified)	none
